An excerpt weighted towards active compounds, which were near 10% of everything screened.
BAZ2B block – inhibitors of human BAZ2B bromodomain | AlphaScreen BAZ2B-H3K14Ac peptide displacement | Q9UIF8 | Potency, µM (doses to about 114 µM), hits mostly inhibitors | actives 4.4% (n = 360,000); note: nearly all actives have a fitted effect of over 60% in size
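Complex of BAZ2B and biotin-H3K14Ac (50 nM apiece) forms over 30 min at RT, then faces library compounds up to 110 uM for another 30 min; AlphaScreen beads added, 20 min dark incubation, luminescence read.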
CtBP-E1A blk – inhibitors of CtBP/E1A interaction. AlphaScreen GST-E1A/His-CtBP binding, 1536-well; stronger effect = lower value. activity change, % (no concentration beside the values). actives 0.49% (n = 340,000). AID 651724; in the data active = activity change below about -65%; inconclusive = mostly about -30% to -63%
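In 5 uL wells, 23 nL compound meets equimolar GST-E1A and His-CtBP (5X stock 125 nM each) for 2 h, 37 °C. Beads (5X, 50 ug/mL) then 1 h, 37 °C, dark.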
JMJD2A Tudor – JMJD2A Tudor domain (human) inhibition; O75164; AlphaScreen JMJD2A-Tudor / H3K4me3 peptide binding; Potency, µM (titrated, usually from 114 µM), hits mostly inhibitors; actives 4.4% (n = 390,000); note: nearly all actives have a fitted effect of over 50% in size
G9a inh – G9a (human) methyltransferase inhibition; Potency, µM (top dose mostly 102 µM), actives largely listed as inhibitors; G9a H3K9 monomethylation, AlphaScreen, 2 h; AID 504332; Q96KQ7; actives 8.8% (n = 350,000); note: nearly all actives have a fitted effect of over 75% in size
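Readings reflect AlphaScreen signal from monomethyl-H3K9 antibody detection. HMT at 20 nM; substrate b-H3K9 500 nM; cofactor SAM 20 uM; 2 h RT reaction; compounds tested as titrations in qHTS with 15 min preincubation.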
HP1b chromo inh – HP1-beta chromodomain-methylated histone interaction inhibition. actives 0.56% (n = 390,000). Potency, µM (top dose mostly 114 µM), most hits filed as inhibitors. AlphaScreen HP1-beta / biotin-H3K9me3 peptide binding. P83916; note: nearly all actives have a fitted effect of over 70% in size
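AlphaScreen: HP1-beta (50 nM) preformed 30 min with biotin-H3(1-18)K9me3 peptide (50 nM) in PBS pH 7.4, 0.01% Tween-20. Compound added for 30 min at RT, then streptavidin donor/nickel chelate acceptor beads (10 ug/mL) for 30 min.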
Six1-Eya2 inh – inhibitors of human Six1/Eya2 interaction | Q15475+O00167 | AlphaScreen GST-Six1/His-Eya2 binding, biochemical; stronger effect = lower value | activity change, % (no concentration beside the values) | actives 0.56% (n = 360,000) | AID 651725; in the data active = activity change below about -65%; inconclusive = mostly about -30% to -63%
Target sequence (O00167 whole entry, looked up): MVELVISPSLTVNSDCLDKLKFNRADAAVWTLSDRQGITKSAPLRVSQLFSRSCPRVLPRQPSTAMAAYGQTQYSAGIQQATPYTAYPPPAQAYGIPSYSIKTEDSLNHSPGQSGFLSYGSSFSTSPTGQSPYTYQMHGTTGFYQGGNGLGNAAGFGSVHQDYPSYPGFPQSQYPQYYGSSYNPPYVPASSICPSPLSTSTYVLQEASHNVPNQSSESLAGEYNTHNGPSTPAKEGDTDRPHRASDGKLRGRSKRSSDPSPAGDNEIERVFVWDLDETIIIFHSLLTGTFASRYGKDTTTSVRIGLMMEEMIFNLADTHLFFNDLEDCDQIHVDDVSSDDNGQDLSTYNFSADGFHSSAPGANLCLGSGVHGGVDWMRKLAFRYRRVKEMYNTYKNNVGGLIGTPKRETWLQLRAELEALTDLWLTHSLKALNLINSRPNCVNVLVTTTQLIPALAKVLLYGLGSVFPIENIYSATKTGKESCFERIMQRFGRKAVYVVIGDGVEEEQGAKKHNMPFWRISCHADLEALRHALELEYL
Target sequence (Q15475 whole entry, looked up): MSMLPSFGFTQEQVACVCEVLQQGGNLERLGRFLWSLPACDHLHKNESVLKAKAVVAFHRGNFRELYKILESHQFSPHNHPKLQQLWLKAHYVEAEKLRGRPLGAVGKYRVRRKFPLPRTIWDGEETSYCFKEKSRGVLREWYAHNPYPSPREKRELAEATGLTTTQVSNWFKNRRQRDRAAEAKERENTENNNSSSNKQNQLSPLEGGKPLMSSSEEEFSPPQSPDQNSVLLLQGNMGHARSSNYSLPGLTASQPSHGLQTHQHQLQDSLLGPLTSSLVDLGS
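Homogeneous AlphaScreen proximity assay pairing GST-Six1 with His-tagged Eya2 (added as 5X mix: 250 nM and 500 nM) in 50 mM Tris pH 8.0, 300 mM NaCl, 1 mM TCEP. Glutathione donor and nickel acceptor beads; 1 h, 37 °C, dark.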
Hits are given with their value; . = inactive; ? = inconclusive; / = no result shown; [ ] = dose if it differs, or a comment. Unless noted, calls come from the whole dose curve; as a rule, active = well fitted inhibition curve with a large enough effect; inconclusive = small, poorly fitted or top-dose-only effect; inactive = no such curve, though single readings can be large or run the other way.

SMILES	BAZ2B block	CtBP-E1A blk	JMJD2A Tudor	G9a inh	HP1b chromo inh	Six1-Eya2 inh
CC1CCN(CC(=O)N2CCc3ccccc32)CC1	.	/	.	.	.	.
O=C(c1ccc2oc(CCc3ccccc3)nc2c1)N1CCC(O)CC1	.	.	.	.	.	.
COc1ccc(-c2cnc(C)o2)cc1S(=O)(=O)Nc1ccc(C)c(N(C)C)c1	50µM	/	?	?	.	/
CC(=O)N1CCc2cc(Br)cc(S(=O)(=O)N3CCN(c4ccccn4)CC3)c21	.	.	79.4µM	.	?	.
Cc1cc(C(=O)Nc2ccc(Br)cc2)cs1	56.2µM	.	.	79.4µM	.	.
COC(=O)c1ccc(Cl)cc1NC(=O)N1CC=C(c2c[nH]c3ccccc23)CC1	?	/	.	.	.	/
NNc1nc2c(Cl)c(Cl)ccc2s1	50.1µM	.	10µM	?	.	.
C=CCSc1nnc(NC(=O)C2CC(=O)N(Cc3ccc(C)cc3)C2)s1 (configuration not stated)	.	.	.	.[12.7 µM]	.	.
CCOc1ccc2nc3sc(C(=O)N4CCN(C)CC4)c(N)c3cc2c1	.	.	?	?	.	.
Cc1cc(Nc2ccccc2)c2c([N+](=O)[O-])ccc(C)c2n1	28.2µM	.	50.1µM	11.2µM	?	.
N#CC1=C2SCN(C3CCCCC3)CN2C(=O)CC1c1c(F)cccc1Cl (configuration not stated)	/	/	22µM	2.8µM	?	/
Cn1nnnc1Sc1ncnc2scc(I)c12	/	/	79µM	/	/	/
C=CCn1c(SCC(=O)c2ccc(O)c(O)c2)nnc1-c1ccc(OC)cc1	.	.	?	.[0.501 µM]	.	.
CC12CCC(C(=O)NC3CCCCC3)([C@H](Br)C1=O)C2(C)C (some centres not stated)	.	/	.	?	.	.
Cc1cc(=O)[nH]c(N/N=C/C(C)c2ccccc2)n1 (configuration not stated)	.	.	1.1µM	16µM	.	.
CC(OC(=O)c1cccc(-n2cnnn2)c1)C(=O)c1ccccc1 (configuration not stated)	.	.	.	?	.	.
CCC(=O)OCCNc1cc(Sc2nc3ccccc3[nH]2)c2nonc2c1[N+](=O)[O-]	.	.	79µM	8.9µM	?	.
CCOc1ccc(Oc2ccc(S(=O)(=O)N3CCOCC3)cc2NC(=O)C2=COCCO2)cc1	.	.	.	.[2.33 µM]	.	.
Cc1ccc(N(Cc2cccs2)C(=O)c2ccccc2)cc1	.	/	.	.	.	/
OCCCCC#Cc1c(-c2ccsc2)sc2ccccc12	.	.	.	.	.	.
CCc1cc(-c2n[nH]c(C)c2Oc2ccc(C(C)C)cc2)c(O)cc1O	?	.	?	.[12.7 µM]	.	.
Nc1ccc(Br)c2cccnc12	.	.	.	32µM	.	.
Brc1nnc2n1-c1ccccc1Sc1ccccc1-2	.	.	.	.	.	.
Cc1ccc(NC(=O)CSCC(=O)Nc2ccc(N3CCOCC3)c(Cl)c2)cc1	.	.	.	.[12.7 µM]	.	.
CCc1cccc(C)c1NC(=O)CN1CCCN(Cc2ccccc2Cl)S1(=O)=O	.	/	.	.	.	/
SMILES	BAZ2B block	CtBP-E1A blk	JMJD2A Tudor	G9a inh	HP1b chromo inh	Six1-Eya2 inh
O=C(COC(=O)c1ccccn1)Nc1ccccc1OC(F)F	50.1µM	.	56.2µM	.	.	.
CCOC(=O)CSc1cc(=O)n(C)c2cc(Cl)ccc12	.	.	.	.	.	.
COc1cc(CN2CCCC(N3CCN(c4ccccc4C)CC3)C2)cc(Cl)c1O (configuration not stated)	.	.	.	?	.	.
Cc1ccc(C)c(S(=O)(=O)N=Nc2c(O)[nH]c3ccccc23)c1	.	.	.	8.9µM	.	.
CNc1ncnc2c1ncn2[C@@H]1O[C@H](COP(=O)(O)O)[C@@H](O)[C@H]1O	/	/	/	.	/	/
COc1ccc(C(=O)Nc2nc3ccccc3[nH]2)cc1S(=O)(=O)N1CCOCC1	?	?	.	.	.	?
COc1ccc(C=C(C#N)C(=O)c2ccccc2)cc1	/	.	/	/	/	.
O=C(O)c1cccc(COc2ccc3c(c2)CCC3)c1	.	.	.	50µM	.	.
CC(=O)c1ccc(N2C(=NC(=O)C3CCCO3)SC3CS(=O)(=O)CC32)cc1 (configuration not stated)	.	.	.	.	.	.
Cc1ccc(-c2csc(NC(=O)CSc3nc4ccccc4c(=O)n3CCCN(C)C)n2)cc1	?	.	45µM	40µM	?	.
CSc1nsc(SCC(=O)Nc2ccccc2C(=O)O)n1	?	.	?	7.9µM	.	.
COc1cc(C(=O)O)nc2ccccc12	40µM	.	13µM	.[2.33 µM]	.	.
COc1ccc(OCC(O)Cn2cnc(-c3ccc(Br)cc3)c2)cc1 (configuration not stated)	.	.	.	18µM	.	.
CCOC(C)=O	/	/	/	.	/	/
CCOC(=O)NCc1ccc2c(c1)cc(C)n2C	.	.	.	.[12.7 µM]	.	.
NS(=O)(=O)c1cc(C(=O)NC2CCSc3ccccc32)ccc1Cl (configuration not stated)	?	.	0.79µM	1.6µM	2.2µM	?
O=C1CN(CN2CCCCC2)C(=O)CN1CN1CCCCC1	/	.	/	/	/	.
CN1CCN(S(=O)(=O)c2cccs2)CC1	.	.	.	.	.	.
O=C(Nn1c(O)c(C=C2N=c3ccccc3=N2)sc1=S)c1ccccc1	.	.	.	1.4µM	.	.
COc1ccc(OC)c(-n2c(C)ccc2-c2ccc(S(C)(=O)=O)cc2)c1	44.7µM	.	?	?	.	.
S=C(NCCc1ccccc1)Nc1ccccn1	.	.	.	1.4µM	?	.
COc1ccccc1OCCCOc1ccc(C)cc1Br	.	.	.	.	.	.
CSc1nncc(/C(C)=N\Nc2ccccc2C)n1	.	.	.	2.51µM	.	.
CCn1ccc2cc(S(=O)(=O)N3CCC(C(=O)NCc4cccc(Cl)c4)CC3)ccc21	.	/	.	.	.	/
COc1ccc(/C(O)=C2/C(=O)C(=O)N(CCCN3CCOCC3)C2c2ccc(C)cc2)cc1 (configuration not stated)	.	.	.	?	.	.
Cn1cccc1-c1nc2ccccc2[nH]1	?	.	.	45µM	?	.

Screening results deposited in PubChem by National Center for Advancing Translational Sciences (NCATS).
